Results reported in PubChem BioAssay (NCATS).
Results filed as inconclusive are left out. The source made the active and inactive calls. Unless noted, calls come from the whole dose curve; as a rule, active = well fitted curve in the direction sought with a large enough effect; inconclusive = small, poorly fitted or top-dose-only effect, or another doubt; inactive = no such curve, though single readings can be large; an effect the other way counts as inactive or inconclusive. Bridge positions count the residues as written; N and C are the ends. Square brackets hold non-standard residues; d marks the D form. Peptide text beside a SMILES is read from it. * marks the point of attachment. Ileψ(thiazoline)Cys = CC[C@H](C)[C@H](N)C1=N[C@H](C(=O)*)CS1; d(aIle) = CC[C@H](C)[C@@H](N)C(=O)O; dOrn = NCCC[C@@H](N)C(=O)O

Legend:
[1] = S16 Schwann cell PMP22 intronic element beta-lactamase assay (AID 624044; calls by dose curve; note: nearly all actives have a fitted effect of over 15% in size)
How it was run: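 Beta-lactamase reporter under a PMP22 intronic regulatory element in stable S16 rat Schwann cells; 24 h compound exposure. 460 nm blue signal normalized between DMSO (0%) and potassium clavulanate, with 535 nm FRET tracking viability; curves classed by r2 and response.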

7G8 = test: qHTS profiling for inhibitors of Plasmodium falciparum proliferation (AID 504749); note: nearly all actives have a fitted effect of over 60% in size; note: potency is the fitted concentration of half-maximal effect; details: P. falciparum in erythrocytes, SYBR Green DNA, 72 h; series mostly up to 12.8 µM
How it was run: (§1)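 Fluorescence of SYBR Green-bound parasite DNA, read at 485/535 nm, served as the growth measure. Infected erythrocytes were cultured with compound 72 h; artemisinin (0.29 uM) and DMSO wells defined the normalization range.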

AA1029 = test: as above; details: P. falciparum in erythrocytes, SYBR Green DNA, 72 h; series mostly up to 12.8 µM
How it was run: as §1

ATS95 = test: as above; details: P. falciparum in erythrocytes, SYBR Green DNA, 72 h; series mostly up to 12.8 µM
How it was run: as §1

CP260 = test: as above; details: P. falciparum in erythrocytes, SYBR Green DNA, 72 h; series mostly up to 12.8 µM
How it was run: as §1

CP265 = test: as above; details: P. falciparum in erythrocytes, SYBR Green DNA, 72 h; series mostly up to 12.8 µM
How it was run: as §1

CP286 = test: as above; details: P. falciparum in erythrocytes, SYBR Green DNA, 72 h; series mostly up to 12.8 µM
How it was run: as §1

CP335 = test: as above; details: P. falciparum in erythrocytes, SYBR Green DNA, 72 h; series mostly up to 12.8 µM
How it was run: as §1

DFO2036 = test: as above; details: P. falciparum in erythrocytes, SYBR Green DNA, 72 h; series mostly up to 12.8 µM
How it was run: as §1

GB4 = test: as above; details: P. falciparum in erythrocytes, SYBR Green DNA, 72 h; series mostly up to 12.8 µM
How it was run: as §1

P93_24 = test: as above; details: P. falciparum in erythrocytes, SYBR Green DNA, 72 h; series mostly up to 12.8 µM
How it was run: as §1

P94_40 = test: as above; details: P. falciparum in erythrocytes, SYBR Green DNA, 72 h; series mostly up to 12.8 µM
How it was run: as §1

PC26 = test: as above; details: P. falciparum in erythrocytes, SYBR Green DNA, 72 h; series mostly up to 12.8 µM
How it was run: as §1

TAB109 = test: as above; details: P. falciparum in erythrocytes, SYBR Green DNA, 72 h; series mostly up to 12.8 µM
How it was run: as §1

[2] = target: Cytochrome P450 1A2 (Homo sapiens) (UniProt P05177); test: p450-cyp1a2 (AID 410; calls by dose curve; note: potency is the fitted concentration of half-maximal effect)
Chain of Cytochrome P450 1A2 (Homo sapiens) (P05177 whole entry, looked up): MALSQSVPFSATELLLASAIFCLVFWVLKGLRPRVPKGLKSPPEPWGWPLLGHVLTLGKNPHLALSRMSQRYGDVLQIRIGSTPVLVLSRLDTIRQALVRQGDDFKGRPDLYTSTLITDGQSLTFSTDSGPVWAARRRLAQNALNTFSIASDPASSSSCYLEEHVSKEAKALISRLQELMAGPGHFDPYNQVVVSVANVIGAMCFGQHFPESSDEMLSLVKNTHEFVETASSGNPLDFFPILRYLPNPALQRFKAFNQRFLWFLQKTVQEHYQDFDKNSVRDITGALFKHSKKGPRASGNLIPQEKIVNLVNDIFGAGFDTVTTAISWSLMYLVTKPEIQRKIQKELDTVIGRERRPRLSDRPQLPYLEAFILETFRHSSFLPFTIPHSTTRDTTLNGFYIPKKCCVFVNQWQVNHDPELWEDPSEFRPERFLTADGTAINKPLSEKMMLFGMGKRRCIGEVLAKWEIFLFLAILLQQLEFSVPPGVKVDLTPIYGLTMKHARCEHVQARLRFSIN
How it was run: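 20nM CYP1A2, 100uM Luciferin-ME (=Km), 100mM KPO4; cpd 10 min RT; +NADPH regen, 60 min RT; stop/detect 20 min; luminescence. Normalized to furafylline 57 uM = full inhibition.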

[3] = target: Cytochrome P450 2C9 (Homo sapiens) (UniProt P11712); test: qHTS Assay for Inhibitors and Substrates of Cytochrome P450 2C9 (AID 883); note: nearly all actives have a fitted effect of over 60% in size; note: potency is the fitted concentration of half-maximal effect
Chain of Cytochrome P450 2C9 (Homo sapiens) (P11712 whole entry, looked up): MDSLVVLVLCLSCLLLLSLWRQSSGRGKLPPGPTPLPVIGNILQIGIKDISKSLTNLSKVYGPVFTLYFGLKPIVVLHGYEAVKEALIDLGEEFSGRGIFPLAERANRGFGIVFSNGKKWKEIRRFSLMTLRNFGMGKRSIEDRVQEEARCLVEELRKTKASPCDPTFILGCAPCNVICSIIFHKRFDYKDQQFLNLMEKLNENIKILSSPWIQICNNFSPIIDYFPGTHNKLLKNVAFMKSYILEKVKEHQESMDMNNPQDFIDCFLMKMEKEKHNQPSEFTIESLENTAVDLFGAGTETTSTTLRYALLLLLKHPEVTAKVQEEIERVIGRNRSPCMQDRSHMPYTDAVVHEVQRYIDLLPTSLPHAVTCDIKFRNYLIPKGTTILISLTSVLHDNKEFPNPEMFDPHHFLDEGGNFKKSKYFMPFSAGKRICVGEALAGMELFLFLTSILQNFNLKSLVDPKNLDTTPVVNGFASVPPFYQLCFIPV
How it was run: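 A luminogenic readout tracked human CYP2C9 (10nM) converting deoxyluciferin (100uM, at KM) in 25mM KPO4 during 60 min at 37C with regenerated NADPH. Values normalized to 57uM sulphaphenazole as complete inhibition.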

[4] = target: Cytochrome P450 2D6 (Homo sapiens) (UniProt P10635); test: qHTS Assay for Inhibitors and Substrates of Cytochrome P450 2D6 (AID 891); note: nearly all actives have a fitted effect of over 60% in size; note: potency is the fitted concentration of half-maximal effect
Chain of Cytochrome P450 2D6 (Homo sapiens) (P10635 whole entry, looked up): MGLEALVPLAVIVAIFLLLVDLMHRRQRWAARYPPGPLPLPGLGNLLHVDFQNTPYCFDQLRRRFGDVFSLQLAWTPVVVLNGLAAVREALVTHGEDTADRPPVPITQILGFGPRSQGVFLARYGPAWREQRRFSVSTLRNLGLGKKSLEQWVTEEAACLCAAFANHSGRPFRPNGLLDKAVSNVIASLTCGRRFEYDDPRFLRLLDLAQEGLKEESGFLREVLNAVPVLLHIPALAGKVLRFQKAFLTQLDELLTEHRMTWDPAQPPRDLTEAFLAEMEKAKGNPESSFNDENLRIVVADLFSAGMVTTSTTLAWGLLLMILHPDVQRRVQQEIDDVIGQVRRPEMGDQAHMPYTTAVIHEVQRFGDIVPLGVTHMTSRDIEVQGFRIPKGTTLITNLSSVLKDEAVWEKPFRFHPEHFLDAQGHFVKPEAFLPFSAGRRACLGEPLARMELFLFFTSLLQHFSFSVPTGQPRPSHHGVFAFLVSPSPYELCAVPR
How it was run: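 Luminescent read-out of luciferin formed by 5 nM human CYP2D6 demethylating 30 uM Luciferin-ME EGE (Km level) over 60 min at room temperature after NADPH regeneration addition. Data normalized to full inhibition by 1.43 uM quinidine.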

[5] = target: Cytochrome P450 3A4 (Homo sapiens) (UniProt P08684); test: qHTS Assay for Inhibitors and Substrates of Cytochrome P450 3A4 (AID 884); note: nearly all actives have a fitted effect of over 50% in size
Chain of Cytochrome P450 3A4 (Homo sapiens) (P08684 whole entry, looked up): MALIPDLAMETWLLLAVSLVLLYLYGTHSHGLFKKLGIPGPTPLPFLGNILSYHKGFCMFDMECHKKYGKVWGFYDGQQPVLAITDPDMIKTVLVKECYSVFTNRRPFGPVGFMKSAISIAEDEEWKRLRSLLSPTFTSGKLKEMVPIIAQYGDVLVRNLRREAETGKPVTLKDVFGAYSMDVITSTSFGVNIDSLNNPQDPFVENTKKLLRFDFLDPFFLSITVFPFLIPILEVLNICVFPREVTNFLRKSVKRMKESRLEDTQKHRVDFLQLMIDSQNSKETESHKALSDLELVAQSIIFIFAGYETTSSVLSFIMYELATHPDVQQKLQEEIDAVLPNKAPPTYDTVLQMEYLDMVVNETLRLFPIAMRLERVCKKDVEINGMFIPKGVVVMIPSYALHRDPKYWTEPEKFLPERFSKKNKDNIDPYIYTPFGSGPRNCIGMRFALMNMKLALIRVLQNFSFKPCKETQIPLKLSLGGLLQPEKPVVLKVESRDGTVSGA
How it was run: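 Luminescent readout of luciferin produced by CYP3A4 (20 nM) dealkylation of Luciferin-PPXE, 25 uM (its KM). NADPH-driven reaction ran 60 min at RT after 10 min compound preincubation; data scaled to 57 uM ketoconazole as 100% inhibition.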

[6] = target: Cytochrome P450 2C19 (Homo sapiens) (UniProt P33261); test: qHTS Assay for Inhibitors and Substrates of Cytochrome P450 2C19 (AID 899); note: nearly all actives have a fitted effect of over 60% in size
Chain of Cytochrome P450 2C19 (Homo sapiens) (P33261 whole entry, looked up): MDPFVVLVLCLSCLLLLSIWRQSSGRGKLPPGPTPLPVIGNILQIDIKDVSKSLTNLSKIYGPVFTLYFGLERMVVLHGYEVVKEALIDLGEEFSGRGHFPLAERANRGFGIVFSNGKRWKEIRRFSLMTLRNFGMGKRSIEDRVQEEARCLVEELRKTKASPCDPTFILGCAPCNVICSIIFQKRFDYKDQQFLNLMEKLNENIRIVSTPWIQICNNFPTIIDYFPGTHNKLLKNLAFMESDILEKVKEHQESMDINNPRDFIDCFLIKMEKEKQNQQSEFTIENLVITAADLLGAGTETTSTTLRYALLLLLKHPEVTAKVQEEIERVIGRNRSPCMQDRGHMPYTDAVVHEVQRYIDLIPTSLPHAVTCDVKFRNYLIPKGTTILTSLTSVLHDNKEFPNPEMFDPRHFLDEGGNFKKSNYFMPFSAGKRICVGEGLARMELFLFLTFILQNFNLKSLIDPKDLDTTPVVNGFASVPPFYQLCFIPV
How it was run: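 NADPH-dependent conversion of Luciferin-H EGE (10uM, at KM) by 5nM enzyme in 50mM KPO4, 60 min at 37C following 10 min compound preincubation. Stopped with luciferin detection buffer; luminescence read after 20 min.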

Measured: Potency

NC[C@@H]1O[C@@H](O[C@H]2[C@H](O)[C@H](O[C@@H]3O[C@H](CO)[C@@H](O)[C@H](N)[C@@H]3O)[C@@H](N)C[C@H]2N)[C@H](N)C[C@@H]1O
inactive: [1] | 7G8 | AA1029 | ATS95 | CP260 | CP265 | CP286 | CP335 | DFO2036 | GB4 | P93_24 | P94_40 | PC26 | TAB109

CCOC(=O)O[C@@H](C)OC(=O)[C@@H]1N2C(=O)[C@@H](NC(=O)[C@@H](N)c3ccccc3)[C@H]2SC1(C)C
inactive: [1] | 7G8 | AA1029 | ATS95 | CP260 | CP265 | CP286 | CP335 | DFO2036 | GB4 | P93_24 | P94_40 | PC26 | TAB109

Clc1ccc([C@H](Cn2ccnc2)OCc2c(Cl)cccc2Cl)c(Cl)c1
inactive: [1]
active: 7G8 1.58 µM | CP265 3.16 µM | DFO2036 3.55 µM | GB4 4.55 µM | P93_24 794 nM | P94_40 3.16 µM | PC26 4.55 µM | TAB109 2.82 µM

CO[C@]1(NC(=O)[C@H](C(=O)O)c2ccc(O)cc2)C(=O)N2C(C(=O)O)=C(CSc3nnnn3C)CO[C@H]21
inactive: [2] | [1] | 7G8 | AA1029 | ATS95 | CP260 | CP265 | CP286 | CP335 | DFO2036 | GB4 | P93_24 | P94_40 | PC26 | TAB109

CC#C[C@@]1(O)CC[C@H]2[C@@H]3CCC4=CC(=O)CCC4=C3[C@H](c3ccc(N(C)C)cc3)C[C@]21C
active: [3] 3.98 µM

CCN(CCCCOC(=O)c1ccc(OC)c(OC)c1)[C@@H](C)Cc1ccc(OC)cc1
inactive: AA1029 | DFO2036 | GB4 | P93_24

CC(=O)OCC(=O)[C@@]1(O)CC[C@@H]2[C@H]3CCC4=CC(=O)C=C[C@]4(C)[C@]3(F)[C@@H](O)C[C@@]21C
inactive: [2] | [1] | 7G8 | AA1029 | ATS95 | CP260 | CP265 | CP286 | CP335 | DFO2036 | GB4 | P93_24 | PC26 | TAB109

CC(C)(C)NC[C@H](O)COc1cccc2c1CCC(=O)N2
inactive: [2] | [1] | 7G8 | AA1029 | ATS95 | CP260 | CP265 | CP286 | DFO2036 | GB4 | P93_24 | P94_40 | PC26 | TAB109

CC[C@H](C)[C@H](N)C1=N[C@H](C(=O)N[C@@H](CC(C)C)C(=O)N[C@@H](CCC(=O)O)C(=O)N[C@@H](C(=O)N[C@H]2CCCCNC(=O)[C@@H](CC(N)=O)NC(=O)[C@@H](CC(=O)O)NC(=O)[C@@H](Cc3cnc[nH]3)NC(=O)[C@@H](Cc3ccccc3)NC(=O)[C@@H]([C@@H](C)CC)NC(=O)[C@@H](CCCN)NC2=O)[C@@H](C)CC)CS1 ({Ileψ(thiazoline)Cys}-LE[d(aIle)]K[dOrn][d(aIle)][dF][dH][dD][dN]; lactam 4-C)
inactive: 7G8 | AA1029 | ATS95 | CP260 | CP265 | CP286 | CP335 | DFO2036 | GB4 | P93_24 | P94_40 | PC26 | TAB109

C[C@@H]1C[C@H]2[C@@H]3C[C@H](F)C4=CC(=O)C=C[C@@]4(C)[C@]3(F)[C@H](O)C[C@]2(C)[C@@]1(O)C(=O)CO
inactive: [1] | 7G8 | AA1029 | ATS95 | CP260 | CP265 | CP286 | CP335 | DFO2036 | GB4 | P93_24 | P94_40 | PC26 | TAB109

CCc1c(C)[nH]c2c1C(=O)[C@H](CN1CCOCC1)CC2
inactive: 7G8 | AA1029 | ATS95 | CP260 | CP265 | CP286 | CP335 | DFO2036 | GB4 | P93_24 | P94_40 | PC26 | TAB109

O=C(O)COCCN1CCN([C@@H](c2ccccc2)c2ccc(Cl)cc2)CC1
inactive: AA1029 | ATS95 | CP260 | CP265 | CP286 | CP335 | DFO2036 | P94_40 | PC26 | TAB109

Cc1cccc(CN2CCN([C@@H](c3ccccc3)c3ccc(Cl)cc3)CC2)c1
inactive: [1]
active: [4] 3.16 µM | 7G8 3.55 µM

C[C@@H](CNC1CCCCC1)OC(=O)c1ccccc1
active: 7G8 0.891 µM | GB4 4.55 µM | P93_24 3160 nM | P94_40 3.55 µM | PC26 5.73 µM | TAB109 3.55 µM

O=C1C=CC(=O)c2c1ccc1c2ccc2ccccc21
active: [2] 794 nM

Nc1ncnc2c1ncn2[C@@H]1O[C@H](COP(=O)(O)O)[C@@H](O)[C@@H]1O
inactive: [2] | [3] | [5] | [4] | [6]

CCC(=O)OCC(=O)[C@@]1(OC(=O)CC)[C@H](C)C[C@@H]2[C@H]3CCC4=CC(=O)C=C[C@]4(C)[C@]3(Cl)[C@@H](O)C[C@@]21C
inactive: [2]
